5 compounds from PubChem BioAssay can be followed below.

SMILES strings stand for the structures. The source made the active and inactive calls.

The test system of assay [1] is Human papillomavirus type 1a protein E7 (residues 44-93). In words: small molecules binding HPV E7 44-93 – biochemical, small-molecule microarray, residues 44-93, 635 nm fluorescence, primary screen (AID 1108).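 Also: E7 fragment applied at 1 µg/mL in TBST for 1 h at 4 C; score combines spot fluorescence with its signal to noise ratio.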 Conditions: fluorescence 635 nm, higher = more signal.
Assay [2] can be described thus: hepatitis C replication reporter changes, two-sided – Huh7 cells, luciferase reporter, HCV replication inhibitor project, primary screen (AID 1109).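 Also: huh7 hepatoma cells harbouring a luciferase neomycin HCV replicon reporter; luciferase luminescence as measure of HCV replicon replication; test concentration not given here.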 The following applies: Huh7 HCV replicon luciferase reporter, 48 h; higher = more signal. In general terms: Reporter assays use an easily measured gene product as a stand-in for the process of interest.
Assay [3] addresses Left-right determination factor 2 (Homo sapiens) (UniProt O00292). The assay can be described thus: small molecules binding LEFTY2 protein – biochemical, small-molecule microarray, 635 nm fluorescence scan, primary screen (AID 1110). The following applies: higher = more signal.
The target of assay [4] is Calmodulin-1 (Homo sapiens) (UniProt P0DP23). In words: small molecules binding calmodulin-1 with EGTA – biochemical, small-molecule microarray, Cy5-labelled CALM1, profiling panel (AID 1111).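 Also: labelled calmodulin applied in Tris saline Tween buffer holding calcium plus EGTA and DTT.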 Conditions: Cy5-CALM1 binding fluorescence, higher = more signal.
For assay [5] the target is unchanged. The assay can be described thus: small molecules binding Ca-loaded calmodulin-1 – biochemical, small-molecule microarray, Cy5-labelled CALM1, plus calcium, artefact control for SMM control-protein annotation, profiling panel (AID 1112).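 Also: score merges spot fluorescence with signal to noise from triplicate slides.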 Conditions: Cy5-CALM1 binding fluorescence, higher = more signal.
The nature of assay [6]: probe aWnt5a binding to arrayed compounds – biochemical, biotinylated probe, 635/667 nm fluorescence, primary screen (AID 1113).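 Also: score merges 667 nm fluorescence intensity with signal-to-noise per printed feature.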 The following applies: small-molecule microarray, higher = more signal.
A short description of assay [7]: probe aShh binding to arrayed compounds – biochemical, biotinylated probe, 635/667 nm fluorescence, primary screen (AID 1114).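 Also: probe is biotin-labelled aShh protein from a stem cell growth factor screen; measures binding of labelled protein to compounds printed on the slide; score merges feature fluorescence at 667 nm with signal-to-noise.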 The following applies: small-molecule microarray, higher = more signal.
A short description of assay [8]: probe aNog binding to arrayed compounds – biochemical, biotinylated probe, 635/667 nm fluorescence, primary screen (AID 1115).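 Also: probe is biotinylated aNog protein used at 0.15 µg/mL for 1 h at 4 C; z-score combines 667 nm fluorescence of each spot with its signal to noise.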 Conditions: small-molecule microarray, higher = more signal.
For assay [9], the target named is Torsin-1A-interacting protein 1 (Homo sapiens) (UniProt Q5JTV8). The assay can be described thus: compound microarray binding of lysate hLAP1 – cell lysate, small-molecule microarray, COS7 lysate, 635/667 nm fluorescence, primary screen (AID 1116). The following applies: 635 nm fluorescence, higher = more signal.
Chain of Torsin-1A-interacting protein 1 (Homo sapiens) (Q5JTV8 whole entry, looked up): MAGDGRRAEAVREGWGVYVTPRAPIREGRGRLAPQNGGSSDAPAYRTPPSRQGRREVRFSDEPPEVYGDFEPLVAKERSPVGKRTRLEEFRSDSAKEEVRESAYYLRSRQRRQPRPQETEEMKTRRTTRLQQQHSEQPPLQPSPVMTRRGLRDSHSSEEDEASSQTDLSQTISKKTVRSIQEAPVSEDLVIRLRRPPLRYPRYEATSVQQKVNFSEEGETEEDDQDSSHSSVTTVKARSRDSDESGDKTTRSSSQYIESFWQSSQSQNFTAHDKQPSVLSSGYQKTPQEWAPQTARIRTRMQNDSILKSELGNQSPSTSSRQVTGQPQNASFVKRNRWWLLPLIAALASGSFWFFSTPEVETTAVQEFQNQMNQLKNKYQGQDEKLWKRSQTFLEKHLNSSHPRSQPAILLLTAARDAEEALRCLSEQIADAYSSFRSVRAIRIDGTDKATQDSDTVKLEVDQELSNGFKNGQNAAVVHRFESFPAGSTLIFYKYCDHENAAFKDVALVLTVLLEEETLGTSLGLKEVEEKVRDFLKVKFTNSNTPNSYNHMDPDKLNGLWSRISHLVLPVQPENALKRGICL
Assay [10] addresses Alpha-bungarotoxin (Bungarus multicinctus) (UniProt P60615). The assay can be described thus: compounds binding labelled alpha-BTX control protein – biochemical, small-molecule microarray, Alexa647 label, 635/667 nm fluorescence, artefact control for SMM control protein annotation, profiling panel (AID 1117). The following applies: alpha-BTX-A647 binding fluorescence, higher = more signal.

Assay [11] concerns the target Albumin (Bos taurus) (UniProt P02769). The assay can be described thus: compounds binding labelled BSA control protein – biochemical, small-molecule microarray, Alexa647 label, 635/667 nm fluorescence, artefact control for SMM control protein annotation, profiling panel (AID 1118).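 Also: score merges 667 nm emission intensity and signal-to-noise per printed compound spot.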 The following applies: BSA-A647 binding, fluorescence 635 nm, higher = more signal.
Assay [12] can be described thus: probe aXIP binding to arrayed compounds – biochemical, NeuroSMM set, 635/667 nm fluorescence, primary screen (AID 1119).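 Also: probe is the protein aXip251-270 applied at 1 µg/mL to compound-printed slides; binding of probe to printed compounds measured as 667 nm fluorescence plus signal to noise.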 The following applies: small-molecule microarray, higher = more signal, called active from +8 up or from −8 down.
The nature of assay [13]: probe aNOTCH3 binding on compound microarray – biochemical, small-molecule microarray, 635/667 nm fluorescence, primary screen (AID 1120).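 Also: probe is a biotin-tagged antibody raised against NOTCH3 rather than NOTCH3 protein; score merges spot fluorescence near 667 nm with spot signal to noise.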 Conditions: higher = more signal.
Assay [14] in a line: probe aNOTCH2 binding on compound microarray – biochemical, small-molecule microarray, 635/667 nm fluorescence, primary screen (AID 1121).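 Also: score merges feature fluorescence read at 667 nm with its signal to noise.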 The following applies: higher = more signal.
The target in assay [15] is Carbonic anhydrase 2 (Homo sapiens) (UniProt P00918). In words: compounds binding carbonic anhydrase 2 – biochemical, small-molecule microarray, Alexa647-labelled CAII, profiling panel (AID 1122). Conditions: CAII-A647 binding fluorescence, higher = more signal.
The nature of assay [16]: COS7 lysate on small-molecule microarray, probe aHis, 635 nm (AID 1123).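 Also: z-score combines 667nm fluorescence intensity with signal-to-noise per printed compound spot.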 The following applies: COS7 cell lysate, fluorescence, higher = more signal.
The nature of assay [17]: probe aLAP1 signal on lysate-treated microarray – cell lysate, small-molecule microarray, COS7 lysate, primary screen (AID 1124).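 Also: lysate comes from COS7 cells expressing LAP1 and is applied at 0.3 µg/mL; score merges spot fluorescence near 667 nm with signal-to-noise over triplicate slides.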 The following applies: probe aLAP1, fluorescence, higher = more signal.
Assay [18] has as its system Sam68 (KHDRBS1). The assay can be described thus: compounds binding KHDRBS1 protein – biochemical, small-molecule microarray, 635 nm fluorescence, primary screen (AID 1125).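 Also: score merges 667 nm channel intensity with signal to noise over triplicate slides.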 The following applies: higher = more signal.
The test system of assay [19] is Chordin-like protein 2 (CHRDL2). The assay can be described thus: compounds binding chordin-like 2 – biochemical, small-molecule microarray, 635 nm fluorescence, primary screen (AID 1126).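 Also: printed compound slides probed with Chrdl2 protein at 4 µg/mL for 1 h at 4 C; score merges 667 nm emission intensity with signal to noise over three replicate slides.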 The following applies: fluorescence 635 nm, higher = more signal.
Assay [20] deals with Concanavalin-A (Canavalia ensiformis) (UniProt P02866). In words: compounds binding concanavalin A lectin – biochemical, small-molecule microarray, Alexa647 label, 635 nm, artefact control for SMM control protein annotation, primary screen (AID 1127).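 Also: z combines 667 nm emission intensity with signal-to-noise across three replicate slides.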 The following applies: ConA-A647 binding fluorescence, higher = more signal.
Chain of Concanavalin-A (Canavalia ensiformis) (P02866 whole entry, looked up): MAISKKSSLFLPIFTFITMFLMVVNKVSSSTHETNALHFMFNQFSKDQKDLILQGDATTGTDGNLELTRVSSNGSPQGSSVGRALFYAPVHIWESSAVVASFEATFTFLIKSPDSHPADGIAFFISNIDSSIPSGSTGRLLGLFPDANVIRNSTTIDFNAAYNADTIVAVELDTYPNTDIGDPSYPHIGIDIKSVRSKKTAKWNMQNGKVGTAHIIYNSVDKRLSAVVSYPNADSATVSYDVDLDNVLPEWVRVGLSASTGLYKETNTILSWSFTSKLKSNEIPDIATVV

Chain of Albumin (Bos taurus) (P02769 whole entry, looked up): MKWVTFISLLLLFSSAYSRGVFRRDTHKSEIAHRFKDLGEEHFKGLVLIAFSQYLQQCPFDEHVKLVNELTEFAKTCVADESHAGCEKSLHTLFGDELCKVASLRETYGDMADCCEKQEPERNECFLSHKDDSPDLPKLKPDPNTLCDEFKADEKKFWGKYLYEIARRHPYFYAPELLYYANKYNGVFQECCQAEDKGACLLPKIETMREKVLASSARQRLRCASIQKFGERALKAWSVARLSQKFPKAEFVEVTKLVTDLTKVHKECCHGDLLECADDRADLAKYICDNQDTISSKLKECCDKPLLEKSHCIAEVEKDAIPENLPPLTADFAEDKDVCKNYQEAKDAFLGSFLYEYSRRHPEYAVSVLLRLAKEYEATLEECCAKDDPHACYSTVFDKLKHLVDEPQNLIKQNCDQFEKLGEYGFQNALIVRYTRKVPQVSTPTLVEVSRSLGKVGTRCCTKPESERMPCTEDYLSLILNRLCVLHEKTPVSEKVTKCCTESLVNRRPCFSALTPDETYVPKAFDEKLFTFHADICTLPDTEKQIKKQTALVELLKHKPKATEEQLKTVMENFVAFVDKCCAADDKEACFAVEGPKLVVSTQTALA
Chain of Left-right determination factor 2 (Homo sapiens) (O00292 whole entry, looked up): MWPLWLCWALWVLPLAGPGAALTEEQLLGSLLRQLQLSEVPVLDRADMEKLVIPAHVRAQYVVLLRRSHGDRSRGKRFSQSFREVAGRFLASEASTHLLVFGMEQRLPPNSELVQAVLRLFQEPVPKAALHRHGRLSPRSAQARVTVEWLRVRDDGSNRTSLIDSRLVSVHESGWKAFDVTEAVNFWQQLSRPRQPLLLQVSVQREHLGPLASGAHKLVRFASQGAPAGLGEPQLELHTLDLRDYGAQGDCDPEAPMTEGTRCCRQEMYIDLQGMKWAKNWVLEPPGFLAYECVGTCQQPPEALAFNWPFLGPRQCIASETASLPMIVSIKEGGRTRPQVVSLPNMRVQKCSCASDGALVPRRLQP
Chain of Alpha-bungarotoxin (Bungarus multicinctus) (P60615 whole entry, looked up): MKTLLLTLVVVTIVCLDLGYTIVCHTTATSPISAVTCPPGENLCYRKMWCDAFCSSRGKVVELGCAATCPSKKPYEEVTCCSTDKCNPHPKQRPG

On to `NC(=O)N1C(=O)C2C(C1=O)C1C=C(CCCO)C2C(c2ccc(CN3CCCC3)cc2)N1Cc1cccc(OC(F)(F)F)c1` (stereo not given), for which the composite z-score in [1] is 0.433; in assay [3], 0.565; in [4] it was 0.011; in [5], -0.202; in [6], -0.104; in assay [7], 0.296. The composite z-score in [8] is 0.429; in assay [9], -0.226; in [10], 0.546; in assay [11] it was 0.0639; in [13] it was 0.0142; in assay [14], -0.0148. In addition, the composite z-score in [15] is 0.203; in assay [16], 0.904; in assay [17] it was 0.0715; in [18], 0.64; in [19], 0.681; in assay [20], -0.171. The same compound registered a z-score in [2] of -3.48. Further, the composite Z-score in assay [12] is 0.463 (inactive).
For the compound `COc1ccc(CCNC(=O)[C@@]2(Sc3ccc(C)cc3)CC(=O)N(Cc3cc(C(F)(F)F)cc(C(F)(F)F)c3)[C@@H]2c2ccc(CO)cc2)cc1`, the composite z-score in assay [1] is -1.13; in [3], -2.47; in [4], -0.615; in [5], -0.0998; in assay [6] it was -0.124; in assay [7] it was -0.117. For the same compound, the composite z-score in assay [8] was -0.54; in assay [9], -0.282; in assay [10], 1.24; in assay [11], -0.391; in [13], -0.352; in assay [14] it was 0.118. The composite z-score in assay [15] is 0.711; in assay [16], 1.16; in [17], 0.538; in [18], -1.13; in assay [19], -2.73; in assay [20], -3.06. The same compound came in with a z-score in [2] of -0.146. Moreover, the composite Z-score in assay [12] was -0.669 (inactive).
In the case of `CCC[C@@H]1[C@@H](Sc2ccccc2)[C@@H](C(=O)O)[C@H](c2ccc(C)cc2)N1S(=O)(=O)c1ccc(C)cc1`, the composite z-score in assay [1] was 1.47; in [3], 0.241; in assay [4] it was 1.87; in [5], 0.859; in [6], 0.108; in assay [7], -0.0866. Further, the composite z-score in assay [8] is -0.0987; in assay [9] it was 0.425; in assay [10], 1.41; in [11], 0.771; in assay [13], 0.322; in assay [14] it was -0.0794. Besides, the composite z-score in [15] was 0.594; in assay [16], 2.65; in [17], 1.39; in [18], 1.33; in assay [19] it was -0.432; in assay [20], 1.23. The compound further gave a z-score in [2] of -1.57. Also, in [12], the composite Z-score was 0.398 (inactive).
In the case of `CC(C)C[C@@H]1NC(=O)[C@H]2C[C@@H](C(=O)NCCCCCCNC(=O)CS)[C@@H](c3ccc(O)cc3)N2C1=O`, the composite z-score was 1.4 in assay [1]; 0.719 in assay [3]; 1.56 in assay [4]; 0.858 in assay [5]; -0.0718 in assay [6]; -0.0362 in assay [7]. In addition, the composite z-score was -0.164 in assay [8]; 1.47 in assay [9]; -0.827 in [10]; 0.291 in [11]; -0.0581 in assay [13]; 0.0018 in assay [14]. In addition, the composite z-score in [15] came out at 0.665; in assay [16], 1.73; in assay [17], 0.0905; in assay [18] it was 1.3; in assay [19], 0.986; in [20] it was 1.11. For the same compound, in assay [2], the z-score is -1.13. Further, in assay [12], the composite Z-score is 0.741 (inactive).
As for `COC(=O)C1=CC(CCCO)=CC(C2CC2)N(Cc2cccc(OC(F)(F)F)c2)C=C1C(=O)OC` (stereo not given), the composite z-score in assay [1] is 1.43; in assay [3] it was -0.724; in assay [4] it was 0.302; in [5] it was 0.364; in [6], 0.0077; in assay [7], -0.0035. The composite z-score in [8] was 0.374; in assay [9], -0.302; in assay [10], 0.0939; in assay [11] it was 0.896; in assay [13], -0.0039; in assay [14] it was -0.138. Further, the composite z-score in assay [15] was 0.806; in [16], 2.23; in assay [17], 0.637; in assay [18] it was 1.26; in assay [19] it was -0.745; in assay [20], 0.449. The z-score in assay [2] was -1.46. Moreover, in assay [12], the composite Z-score is 0.816 (inactive).
